# Laboratory results: PMC9911399, “Two distinct binding modes provide the RNA-binding protein RbFox with extraordinary sequence specificity”
# Where a chain is given by its changes, count along the chain named. Over roughly 16,000 sequences, “ka relative to ugcaugu” has its median near 0.0091; the highest 2% begin near 0.032. For the sample, the highest values were picked, then their nearest neighbours and some sequences at random.
# T1: RBFOX1 RRM (Homo sapiens, UniProt Q9NWB1 109-208)
# T1 sequence: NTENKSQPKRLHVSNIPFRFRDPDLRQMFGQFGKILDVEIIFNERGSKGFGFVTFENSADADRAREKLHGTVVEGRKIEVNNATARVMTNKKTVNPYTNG
# B1: AAAGAAG (DNA:RNA)
# RNA: GGGAGACCGGAAUUCAGAUUGUCCAAAGAAGUUAAAUCCCGUCGUAGCCACCA
# DNA 1: CAATCTGAATTCCGGTCTCCC
# DNA 2: TGGTGGCTACGACGGGATT
# B2: GCUUCCG (DNA:RNA)
# RNA: B1 RNA with A25G, A26C, A27U, G28U, A29C, A30C
# DNA 1: CAATCTGAATTCCGGTCTCCC
# DNA 2: TGGTGGCTACGACGGGATT
# B3: GCUUCUG (DNA:RNA)
# RNA: B1 RNA with A25G, A26C, A27U, G28U, A29C, A30U
# DNA 1: CAATCTGAATTCCGGTCTCCC
# DNA 2: TGGTGGCTACGACGGGATT
# B4: GCUUGUG (DNA:RNA)
# RNA: B1 RNA with A25G, A26C, A27U, G28U, A29G, A30U
# DNA 1: CAATCTGAATTCCGGTCTCCC
# DNA 2: TGGTGGCTACGACGGGATT
# B5: GCGCUUC (DNA:RNA)
# RNA: GGGAGACCGGAAUUCAGAUUGUCCGCGCUUCUUAAAUCCCGUCGUAGCCACCA
# DNA 1: CAATCTGAATTCCGGTCTCCC
# DNA 2: TGGTGGCTACGACGGGATT
# B6: GUCCCGC (DNA:RNA)
# RNA: B5 RNA with C26U, G27C, U29C, U30G
# DNA 1: CAATCTGAATTCCGGTCTCCC
# DNA 2: TGGTGGCTACGACGGGATT
# B7: CGUCCGC (DNA:RNA)
# RNA: B5 RNA with G25C, C26G, G27U, U29C, U30G
# DNA 1: CAATCTGAATTCCGGTCTCCC
# DNA 2: TGGTGGCTACGACGGGATT
# B8: ACUGUGU (DNA:RNA)
# RNA: B1 RNA with A26C, A27U, A29U, A30G, G31U
# DNA 1: CAATCTGAATTCCGGTCTCCC
# DNA 2: TGGTGGCTACGACGGGATT
# B9: ACCCUUU (DNA:RNA)
# RNA: B5 RNA with G25A, G27C, C31U
# DNA 1: CAATCTGAATTCCGGTCTCCC
# DNA 2: TGGTGGCTACGACGGGATT
# B10: GACAGCA (DNA:RNA)
# RNA: B1 RNA with A25G, A27C, G28A, A29G, A30C, G31A
# DNA 1: CAATCTGAATTCCGGTCTCCC
# DNA 2: TGGTGGCTACGACGGGATT
# B11: GUGAAUA (DNA:RNA)
# RNA: B5 RNA with C26U, C28A, U29A, C31A
# DNA 1: CAATCTGAATTCCGGTCTCCC
# DNA 2: TGGTGGCTACGACGGGATT
# B12: UGGGUGU (DNA:RNA)
# RNA: B5 RNA with G25U, C26G, C28G, U30G, C31U
# DNA 1: CAATCTGAATTCCGGTCTCCC
# DNA 2: TGGTGGCTACGACGGGATT
# B13: UGGUGGG (DNA:RNA)
# RNA: B1 RNA with A25U, A26G, A27G, G28U, A29G, A30G
# DNA 1: CAATCTGAATTCCGGTCTCCC
# DNA 2: TGGTGGCTACGACGGGATT
# B14: CUGGUGU (DNA:RNA)
# RNA: B5 RNA with G25C, C26U, C28G, U30G, C31U
# DNA 1: CAATCTGAATTCCGGTCTCCC
# DNA 2: TGGTGGCTACGACGGGATT
# B15: UGGUGUU (DNA:RNA)
# RNA: B5 RNA with G25U, C26G, C28U, U29G, C31U
# DNA 1: CAATCTGAATTCCGGTCTCCC
# DNA 2: TGGTGGCTACGACGGGATT
# B16: UGGAAGU (DNA:RNA)
# RNA: B1 RNA with A25U, A26G, A27G, G28A, A30G, G31U
# DNA 1: CAATCTGAATTCCGGTCTCCC
# DNA 2: TGGTGGCTACGACGGGATT
# B17: UGGAGUU (DNA:RNA)
# RNA: B5 RNA with G25U, C26G, C28A, U29G, C31U
# DNA 1: CAATCTGAATTCCGGTCTCCC
# DNA 2: TGGTGGCTACGACGGGATT
# B18: CUGGAAG (DNA:RNA)
# RNA: B1 RNA with A25C, A26U, A27G
# DNA 1: CAATCTGAATTCCGGTCTCCC
# DNA 2: TGGTGGCTACGACGGGATT
# B19: UGGGGAA (DNA:RNA)
# RNA: B1 RNA with A25U, A26G, A27G, A29G, G31A
# DNA 1: CAATCTGAATTCCGGTCTCCC
# DNA 2: TGGTGGCTACGACGGGATT
# B20: UGGGAGU (DNA:RNA)
# RNA: B1 RNA with A25U, A26G, A27G, A30G, G31U
# DNA 1: CAATCTGAATTCCGGTCTCCC
# DNA 2: TGGTGGCTACGACGGGATT
# B21: UGGGGUG (DNA:RNA)
# RNA: B1 RNA with A25U, A26G, A27G, A29G, A30U
# DNA 1: CAATCTGAATTCCGGTCTCCC
# DNA 2: TGGTGGCTACGACGGGATT
# B22: UGGGAAG (DNA:RNA)
# RNA: B1 RNA with A25U, A26G, A27G
# DNA 1: CAATCTGAATTCCGGTCTCCC
# DNA 2: TGGTGGCTACGACGGGATT
# B23: UGGGGAG (DNA:RNA)
# RNA: B1 RNA with A25U, A26G, A27G, A29G
# DNA 1: CAATCTGAATTCCGGTCTCCC
# DNA 2: TGGTGGCTACGACGGGATT
# B24: UCGCAGG (DNA:RNA)
# RNA: B5 RNA with G25U, U29A, U30G, C31G
# DNA 1: CAATCTGAATTCCGGTCTCCC
# DNA 2: TGGTGGCTACGACGGGATT
# B25: UACAUAC (DNA:RNA)
# RNA: B1 RNA with A25U, A27C, G28A, A29U, G31C
# DNA 1: CAATCTGAATTCCGGTCTCCC
# DNA 2: TGGTGGCTACGACGGGATT
# B26: GGUAUUA (DNA:RNA)
# RNA: B5 RNA with C26G, G27U, C28A, C31A
# DNA 1: CAATCTGAATTCCGGTCTCCC
# DNA 2: TGGTGGCTACGACGGGATT
# B27: GGUAAUG (DNA:RNA)
# RNA: B1 RNA with A25G, A26G, A27U, G28A, A30U
# DNA 1: CAATCTGAATTCCGGTCTCCC
# DNA 2: TGGTGGCTACGACGGGATT
# B28: UUAGUUG (DNA:RNA)
# RNA: B1 RNA with A25U, A26U, A29U, A30U
# DNA 1: CAATCTGAATTCCGGTCTCCC
# DNA 2: TGGTGGCTACGACGGGATT
# B29: AUGCCAC (DNA:RNA)
# RNA: B5 RNA with G25A, C26U, U29C, U30A
# DNA 1: CAATCTGAATTCCGGTCTCCC
# DNA 2: TGGTGGCTACGACGGGATT
# B30: GUUACCC (DNA:RNA)
# RNA: B5 RNA with C26U, G27U, C28A, U29C, U30C
# DNA 1: CAATCTGAATTCCGGTCTCCC
# DNA 2: TGGTGGCTACGACGGGATT
# B31: UGGGUGA (DNA:RNA)
# RNA: B5 RNA with G25U, C26G, C28G, U30G, C31A
# DNA 1: CAATCTGAATTCCGGTCTCCC
# DNA 2: TGGTGGCTACGACGGGATT
# B32: UGGGCGU (DNA:RNA)
# RNA: B1 RNA with A25U, A26G, A27G, A29C, A30G, G31U
# DNA 1: CAATCTGAATTCCGGTCTCCC
# DNA 2: TGGTGGCTACGACGGGATT
# B33: UGGGUGC (DNA:RNA)
# RNA: B5 RNA with G25U, C26G, C28G, U30G
# DNA 1: CAATCTGAATTCCGGTCTCCC
# DNA 2: TGGTGGCTACGACGGGATT
# B34: UGGGGCG (DNA:RNA)
# RNA: B1 RNA with A25U, A26G, A27G, A29G, A30C
# DNA 1: CAATCTGAATTCCGGTCTCCC
# DNA 2: TGGTGGCTACGACGGGATT
# B35: CUGGGUG (DNA:RNA)
# RNA: B1 RNA with A25C, A26U, A27G, A29G, A30U
# DNA 1: CAATCTGAATTCCGGTCTCCC
# DNA 2: TGGTGGCTACGACGGGATT
# B36: UGGUGCU (DNA:RNA)
# RNA: B5 RNA with G25U, C26G, C28U, U29G, U30C, C31U
# DNA 1: CAATCTGAATTCCGGTCTCCC
# DNA 2: TGGTGGCTACGACGGGATT
# B37: UGGCGUU (DNA:RNA)
# RNA: B5 RNA with G25U, C26G, U29G, C31U
# DNA 1: CAATCTGAATTCCGGTCTCCC
# DNA 2: TGGTGGCTACGACGGGATT
# B38: CCCUGGG (DNA:RNA)
# RNA: B1 RNA with A25C, A26C, A27C, G28U, A29G, A30G
# DNA 1: CAATCTGAATTCCGGTCTCCC
# DNA 2: TGGTGGCTACGACGGGATT
# B39: CCUGGUG (DNA:RNA)
# RNA: B1 RNA with A25C, A26C, A27U, A29G, A30U
# DNA 1: CAATCTGAATTCCGGTCTCCC
# DNA 2: TGGTGGCTACGACGGGATT
# Target: T1, RBFOX1 RRM
# Assay: EMSA; HiTS-Eq, 1 nM pool, 10 min; buffer printed only for the single-RNA assays: 10 mM Tris pH 7.5, 150 mM NaCl, 3.4 mM EDTA, 0.001% NP-40, 30 C
# Conditions: tags: His6 N-terminal (pET28a); label: 5' 32P
# How it was run: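 These values rest on relative association constants, computed from read-count changes of each RNA species versus the control reaction and normalised to the cognate motif. Reads came from free RNA recovered by 8% native PAGE after purified RbFox RRM (wild type or mutant) at increasing concentrations was equilibrated for 10 min in 50 µL with 1 nM of a 5′-radiolabelled pool with 7 randomized nucleotides and DNA-annealed flanks.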
row,Binder,binding signal
1,B1,0.00539 KA relative to UGCAUGU
2,B2,0.0121 KA relative to UGCAUGU
3,B3,0.0318 KA relative to UGCAUGU
4,B4,0.0418 KA relative to UGCAUGU
5,B5,0.0175 KA relative to UGCAUGU
6,B6,0.0018 KA relative to UGCAUGU
7,B7,0.00928 KA relative to UGCAUGU
8,B8,0.016 KA relative to UGCAUGU
9,B9,0.00524 KA relative to UGCAUGU
10,B10,0.0143 KA relative to UGCAUGU
11,B11,0.00781 KA relative to UGCAUGU
12,B12,0.0478 KA relative to UGCAUGU
13,B13,0.0153 KA relative to UGCAUGU
14,B14,0.0254 KA relative to UGCAUGU
15,B15,0.0267 KA relative to UGCAUGU
16,B16,0.0205 KA relative to UGCAUGU
17,B17,0.0241 KA relative to UGCAUGU
18,B18,0.0188 KA relative to UGCAUGU
19,B19,0.0174 KA relative to UGCAUGU
20,B20,0.0357 KA relative to UGCAUGU

row,Binder,binding signal
1,B21,0.0422 KA relative to UGCAUGU
2,B22,0.0374 KA relative to UGCAUGU
3,B23,0.0199 KA relative to UGCAUGU
4,B24,0.0168 KA relative to UGCAUGU
5,B25,0.00108 KA relative to UGCAUGU
6,B26,0.00455 KA relative to UGCAUGU
7,B27,0.0152 KA relative to UGCAUGU
8,B28,0.0187 KA relative to UGCAUGU
9,B29,0.0065 KA relative to UGCAUGU
10,B30,0.0047 KA relative to UGCAUGU
11,B31,0.0273 KA relative to UGCAUGU
12,B32,0.0388 KA relative to UGCAUGU
13,B33,0.0429 KA relative to UGCAUGU
14,B34,0.0294 KA relative to UGCAUGU
15,B35,0.0408 KA relative to UGCAUGU
16,B36,0.0292 KA relative to UGCAUGU
17,B37,0.0221 KA relative to UGCAUGU
18,B38,0.00714 KA relative to UGCAUGU
19,B39,0.0199 KA relative to UGCAUGU
